Assay results: ChEMBL document CHEMBL3988442, “University of Dundee, Small-Polar-MMV Screening Library” (2021)
For some assays here: Results with a measured potency or affinity are listed apart.

How the values were obtained:
Parameters in all cases: scale not given: direction of the effect not stated beside the values
[1] = target: Protein translocase subunit SecA (Escherichia coli (strain K12)) (UniProt P10408); assay: Assay to Identify E. coli SecA ATPase Inhibitors; assay type: functional; conditions: 30 µM
[2] = target: T1, Ubiquitin-activating enzyme e1, putative (Leishmania donovani (strain BPK282A1)) (UniProt E9BSI1); assay: Leishmania donovani Ubiquitin Activating Enzyme (LdE1); assay type: functional; conditions: 30 µM
T1 sequence (whole entry): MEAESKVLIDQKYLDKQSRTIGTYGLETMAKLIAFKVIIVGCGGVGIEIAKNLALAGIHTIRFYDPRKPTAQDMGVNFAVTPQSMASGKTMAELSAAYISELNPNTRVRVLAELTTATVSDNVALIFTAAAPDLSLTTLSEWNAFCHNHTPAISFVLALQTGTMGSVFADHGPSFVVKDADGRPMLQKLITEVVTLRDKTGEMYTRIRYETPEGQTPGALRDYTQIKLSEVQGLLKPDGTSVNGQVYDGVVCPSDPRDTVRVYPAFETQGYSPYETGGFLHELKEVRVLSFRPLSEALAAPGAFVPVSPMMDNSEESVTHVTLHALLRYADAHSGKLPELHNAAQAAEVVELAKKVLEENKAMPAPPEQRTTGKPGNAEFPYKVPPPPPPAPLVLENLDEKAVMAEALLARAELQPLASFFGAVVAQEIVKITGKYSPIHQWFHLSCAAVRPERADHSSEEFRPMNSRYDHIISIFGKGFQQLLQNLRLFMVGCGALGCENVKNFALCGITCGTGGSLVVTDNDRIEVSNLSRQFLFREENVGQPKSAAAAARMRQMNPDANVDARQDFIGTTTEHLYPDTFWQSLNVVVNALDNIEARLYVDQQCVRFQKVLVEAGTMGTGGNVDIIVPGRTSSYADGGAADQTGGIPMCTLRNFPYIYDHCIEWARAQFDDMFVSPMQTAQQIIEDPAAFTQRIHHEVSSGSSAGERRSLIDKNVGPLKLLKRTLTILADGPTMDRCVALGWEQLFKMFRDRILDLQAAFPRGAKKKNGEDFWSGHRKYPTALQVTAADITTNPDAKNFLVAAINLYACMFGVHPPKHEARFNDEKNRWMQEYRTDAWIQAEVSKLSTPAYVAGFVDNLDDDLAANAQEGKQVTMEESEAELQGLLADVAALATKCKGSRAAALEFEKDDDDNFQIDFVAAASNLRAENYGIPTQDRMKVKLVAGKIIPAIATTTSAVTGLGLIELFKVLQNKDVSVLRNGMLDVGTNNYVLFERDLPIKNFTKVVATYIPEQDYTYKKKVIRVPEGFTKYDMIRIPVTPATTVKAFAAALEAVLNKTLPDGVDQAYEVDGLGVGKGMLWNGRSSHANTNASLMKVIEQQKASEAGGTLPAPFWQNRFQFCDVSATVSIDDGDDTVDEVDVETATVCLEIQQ

[3] = target: AMP-activated protein kinase, AMPK (Homo sapiens) (UniProt P54646+O43741+P54619+Q9UGJ0+Q9Y478+Q13131+Q9UGI9); assay: AMP-dependent Kinase enzyme assay. An in vitro enzyme assay that detects ADP turnover that is directly proportional to AMPK activity. This uses naive AMPK that is activated during the assay with MK-8722; assay type: functional; conditions: 30 µM
[4] = target: Sialic acid-binding Ig-like lectin 9 (Homo sapiens) (UniProt Q9Y336); assay: Hs-Siglec9 ALPHAscreen SOP 20170721; conditions: 10 µM
Trypanosoma cruzi = assay: Trypanosoma cruzi phosphomannomutase and mannose-1-phosphate guanylyltransferase assay; assay type: functional; conditions: 10 µM
[5] = target: T2, Arginase-2, mitochondrial (Homo sapiens) (UniProt P78540); assay: in vitro enzyme assay to detect the production of urea directly proportional to the activity of Arginase II; assay type: functional; conditions: 33.3 µM; also: in the data most compounds retested in dose-response had high values
T2 sequence (whole entry): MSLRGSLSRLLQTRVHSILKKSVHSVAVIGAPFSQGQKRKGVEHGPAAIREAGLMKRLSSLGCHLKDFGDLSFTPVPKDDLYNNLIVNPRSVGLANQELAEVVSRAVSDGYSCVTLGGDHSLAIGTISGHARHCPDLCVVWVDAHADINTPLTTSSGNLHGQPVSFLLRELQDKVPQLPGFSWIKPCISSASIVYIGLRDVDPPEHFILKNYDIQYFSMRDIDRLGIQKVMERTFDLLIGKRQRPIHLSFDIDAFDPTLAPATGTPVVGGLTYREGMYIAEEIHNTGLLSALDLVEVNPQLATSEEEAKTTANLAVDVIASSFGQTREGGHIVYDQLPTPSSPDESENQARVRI

[6] = target: T3, Proteasome subunit beta (Trypanosoma cruzi) (UniProt O96673); assay: Trypanosoma cruzi proteasome chymotrypsin-like activity (TcProtChymo) assay.; also: in the data most compounds retested in dose-response had high values; assay type: functional; conditions: 9.37 µM
T3 sequence (whole entry): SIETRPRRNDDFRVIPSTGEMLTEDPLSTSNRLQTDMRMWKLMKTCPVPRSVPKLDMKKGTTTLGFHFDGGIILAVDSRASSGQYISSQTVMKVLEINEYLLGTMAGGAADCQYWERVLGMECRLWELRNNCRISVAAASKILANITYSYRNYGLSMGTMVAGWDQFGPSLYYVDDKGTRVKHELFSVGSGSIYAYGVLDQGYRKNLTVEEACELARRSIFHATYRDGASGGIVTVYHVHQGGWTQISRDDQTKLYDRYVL

Homo sapiens = organism: Homo sapiens; assay: To identify inhibition of the IFN signalling (Jak-Stat) pathway via expression of an eGFP reporter gene under the control of an IFN-stimulated response element (ISRE) containing MxA promoter.; assay type: functional; conditions: 30 µM
[7] = target: T4, Tyrosyl-tRNA synthetase, putative (Trypanosoma cruzi (strain CL Brener)) (UniProt Q4DSP6); assay: Trypanosoma cruzi tyrosyl tRNA synthetase (TcYRS) _High Tyrosine SOP; assay type: functional; conditions: 30 µM; also: in the data most compounds retested in dose-response had high values
T4 sequence (whole entry): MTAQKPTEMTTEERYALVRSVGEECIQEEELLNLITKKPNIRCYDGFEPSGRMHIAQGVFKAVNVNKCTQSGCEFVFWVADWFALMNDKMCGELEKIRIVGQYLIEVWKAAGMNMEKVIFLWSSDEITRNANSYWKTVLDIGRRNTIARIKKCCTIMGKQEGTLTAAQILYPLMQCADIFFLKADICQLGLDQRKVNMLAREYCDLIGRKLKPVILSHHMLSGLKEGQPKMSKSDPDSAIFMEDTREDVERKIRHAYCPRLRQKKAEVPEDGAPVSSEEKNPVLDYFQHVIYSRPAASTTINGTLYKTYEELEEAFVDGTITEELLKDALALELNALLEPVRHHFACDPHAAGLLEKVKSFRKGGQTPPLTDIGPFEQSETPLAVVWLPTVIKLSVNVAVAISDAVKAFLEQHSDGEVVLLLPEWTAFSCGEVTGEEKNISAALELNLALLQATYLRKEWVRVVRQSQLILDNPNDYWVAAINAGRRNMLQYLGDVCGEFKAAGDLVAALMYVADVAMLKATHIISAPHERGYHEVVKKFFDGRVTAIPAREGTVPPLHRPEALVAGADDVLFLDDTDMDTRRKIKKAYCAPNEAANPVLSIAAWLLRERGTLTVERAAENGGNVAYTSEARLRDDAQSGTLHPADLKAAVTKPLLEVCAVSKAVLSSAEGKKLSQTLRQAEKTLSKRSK

[8] = target: T4, Tyrosyl-tRNA synthetase, putative (Trypanosoma cruzi (strain CL Brener)); assay: Trypanosoma cruzi tyrosyl tRNA synthetase (TcYRS) SOP; assay type: functional; conditions: 30 µM
[9] = target: Chromo domain-containing protein 1 (Saccharomyces cerevisiae (strain ATCC 204508 / S288c) (Baker's yeast)) (UniProt P32657); assay: ScCHD-1 Enzyme Inhibition Assay; assay type: functional; conditions: 30 µM; also: in the data most compounds retested in dose-response had high values
Sequence of Chromo domain-containing protein 1 (Saccharomyces cerevisiae (strain ATCC 204508 / S288c) (Baker's yeast)) (P32657 whole entry, the tested form may be a part): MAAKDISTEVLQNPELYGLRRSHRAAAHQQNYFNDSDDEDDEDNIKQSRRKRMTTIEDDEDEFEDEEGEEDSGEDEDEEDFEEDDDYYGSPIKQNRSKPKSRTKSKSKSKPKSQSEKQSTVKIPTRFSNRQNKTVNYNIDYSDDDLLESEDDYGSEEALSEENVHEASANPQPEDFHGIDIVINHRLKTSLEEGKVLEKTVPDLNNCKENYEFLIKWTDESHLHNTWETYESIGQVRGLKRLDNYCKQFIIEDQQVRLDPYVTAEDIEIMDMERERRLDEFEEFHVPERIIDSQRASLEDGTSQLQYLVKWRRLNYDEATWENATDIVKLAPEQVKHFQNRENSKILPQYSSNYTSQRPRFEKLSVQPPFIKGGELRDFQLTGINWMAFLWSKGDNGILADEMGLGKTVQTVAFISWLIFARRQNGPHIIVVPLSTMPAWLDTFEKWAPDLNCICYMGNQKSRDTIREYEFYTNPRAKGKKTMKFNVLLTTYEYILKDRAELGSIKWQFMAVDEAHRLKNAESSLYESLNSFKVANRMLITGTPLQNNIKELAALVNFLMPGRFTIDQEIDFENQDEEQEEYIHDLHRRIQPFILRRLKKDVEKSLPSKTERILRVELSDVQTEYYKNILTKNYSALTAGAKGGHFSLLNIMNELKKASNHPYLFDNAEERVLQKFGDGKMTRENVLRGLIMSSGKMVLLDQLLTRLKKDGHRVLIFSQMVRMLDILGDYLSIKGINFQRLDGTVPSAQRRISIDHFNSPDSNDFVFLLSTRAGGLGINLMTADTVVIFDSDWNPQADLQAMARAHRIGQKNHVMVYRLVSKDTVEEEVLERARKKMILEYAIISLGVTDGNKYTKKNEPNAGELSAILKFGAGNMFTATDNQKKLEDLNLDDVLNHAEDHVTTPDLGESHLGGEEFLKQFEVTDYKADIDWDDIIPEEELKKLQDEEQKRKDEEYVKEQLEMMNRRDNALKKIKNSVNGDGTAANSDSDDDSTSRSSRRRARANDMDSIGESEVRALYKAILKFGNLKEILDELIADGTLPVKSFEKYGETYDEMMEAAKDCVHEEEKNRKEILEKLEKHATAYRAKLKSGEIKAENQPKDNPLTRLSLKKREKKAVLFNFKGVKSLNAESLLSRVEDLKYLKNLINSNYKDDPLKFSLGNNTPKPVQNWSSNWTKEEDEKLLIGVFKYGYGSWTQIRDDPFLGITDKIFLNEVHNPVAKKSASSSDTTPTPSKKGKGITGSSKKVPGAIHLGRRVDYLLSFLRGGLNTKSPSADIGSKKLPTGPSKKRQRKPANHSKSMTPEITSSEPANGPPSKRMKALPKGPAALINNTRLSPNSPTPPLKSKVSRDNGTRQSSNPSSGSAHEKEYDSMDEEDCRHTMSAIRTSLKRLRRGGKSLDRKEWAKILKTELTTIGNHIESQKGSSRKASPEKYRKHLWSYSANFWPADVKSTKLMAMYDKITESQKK

Sequence of Sialic acid-binding Ig-like lectin 9 (Homo sapiens) (Q9Y336 whole entry): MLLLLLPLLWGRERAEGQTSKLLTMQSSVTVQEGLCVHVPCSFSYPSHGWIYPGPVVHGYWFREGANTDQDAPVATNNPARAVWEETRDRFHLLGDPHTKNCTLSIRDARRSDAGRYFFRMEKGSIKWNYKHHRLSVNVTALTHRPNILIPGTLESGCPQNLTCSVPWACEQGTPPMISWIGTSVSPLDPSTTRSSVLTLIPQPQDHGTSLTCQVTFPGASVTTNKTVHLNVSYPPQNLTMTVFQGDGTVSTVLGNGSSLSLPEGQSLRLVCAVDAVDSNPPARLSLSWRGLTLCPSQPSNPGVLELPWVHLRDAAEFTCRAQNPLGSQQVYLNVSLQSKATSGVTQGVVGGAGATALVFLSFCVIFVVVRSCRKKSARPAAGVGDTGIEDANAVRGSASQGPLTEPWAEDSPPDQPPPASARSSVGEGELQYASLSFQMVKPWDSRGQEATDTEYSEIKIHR
Sequence of Protein translocase subunit SecA (Escherichia coli (strain K12)) (P10408 whole entry): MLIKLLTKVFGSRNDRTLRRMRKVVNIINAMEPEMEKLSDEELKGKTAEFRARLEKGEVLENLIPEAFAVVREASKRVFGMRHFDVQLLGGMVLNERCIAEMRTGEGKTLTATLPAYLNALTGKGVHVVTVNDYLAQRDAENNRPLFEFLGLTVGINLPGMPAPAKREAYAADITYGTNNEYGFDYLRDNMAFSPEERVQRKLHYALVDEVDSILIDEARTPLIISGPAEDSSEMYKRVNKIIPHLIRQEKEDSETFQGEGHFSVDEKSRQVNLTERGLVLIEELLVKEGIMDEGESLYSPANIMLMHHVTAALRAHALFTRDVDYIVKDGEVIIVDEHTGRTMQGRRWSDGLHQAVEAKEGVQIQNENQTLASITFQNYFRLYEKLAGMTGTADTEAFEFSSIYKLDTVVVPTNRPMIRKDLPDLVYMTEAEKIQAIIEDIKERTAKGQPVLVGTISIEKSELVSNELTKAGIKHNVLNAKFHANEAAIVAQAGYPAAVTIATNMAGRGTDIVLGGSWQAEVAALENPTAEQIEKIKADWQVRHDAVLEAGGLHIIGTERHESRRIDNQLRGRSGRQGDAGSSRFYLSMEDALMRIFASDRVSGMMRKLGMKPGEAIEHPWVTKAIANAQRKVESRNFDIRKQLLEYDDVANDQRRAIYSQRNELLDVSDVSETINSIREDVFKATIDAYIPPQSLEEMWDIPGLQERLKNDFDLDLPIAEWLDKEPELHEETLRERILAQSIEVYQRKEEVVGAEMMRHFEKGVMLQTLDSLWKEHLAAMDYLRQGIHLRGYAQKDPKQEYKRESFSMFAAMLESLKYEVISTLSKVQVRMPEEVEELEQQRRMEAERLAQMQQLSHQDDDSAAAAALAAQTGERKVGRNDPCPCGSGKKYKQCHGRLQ

SMILES	Percent Effect [1]	Percent Effect [2]	Percent Effect [3]	Percent Effect [4]	Percent Effect (Trypanosoma cruzi)	Percent Effect [5]	Percent Effect [6]	Percent Effect (Homo sapiens)	Percent Effect [7]	Percent Effect [8]	Percent Effect [9]
COCCN1CCCC(O)(CN2CCN(c3ncccc3C)CC2)C1=O (stereo unspecified)	5.28%	-27%	-3.41%	7.83%	-5.21%	0.476%	15.3%	9.99%	8.99%	12.2%	-5.83%
Cc1cc(C)c(CNC(=O)N(C)Cc2sccc2C)c(=O)[nH]1	-4.14%	18.4%	-5.42%	-3.09%	-3.46%	-2.88%	2.62%	9.33%	4.43%	11.1%	-4.59%
COc1ccc(CCNC(=O)NC2CCCC2)cc1OC	0.159%	8.11%	-0.309%	3.69%	-1.16%	3.33%	13.3%	6.13%	5.82%	9.76%	-3.01%
C[C@@H]1CN(C(=O)NC2CC2)C[C@]12CCN(c1ccsc1)C2=O	-4.11%	5.33%	8.07%	0.822%	-4.13%	2.1%	2.56%	8.5%	4.25%	11.5%	-3.74%
CN(C)S(=O)(=O)c1ccc(CN2CCCC2CO)o1 (stereo unspecified)	-4.59%	0%	-2.33%	10.6%	-0.84%	-2.88%	-3.3%	11.2%	4.43%	3.7%	1.24%
Cc1cnn(C2CCCN(C(=O)Cc3cn4ccccc4n3)C2)c1 (stereo unspecified)	-5.24%	19%	-2.41%	-0.453%	-0.103%	-1.5%	11.8%	4.05%	1.04%	17.7%	-26.5%
Cc1cc(CNC(=O)NC(C)c2ccc(N3CCOCC3)cc2)no1 (stereo unspecified)	-5.74%	10.4%	-1.83%	16.5%	5.61%	-6.9%	11.8%	-5.95%	4.3%	8.64%	-6.04%
N#Cc1ccc(CN2CCC(c3ccnn3CCO)CC2)cc1	-4.87%	10.5%	-3.54%	2.96%	0.654%	-1.8%	-4.48%	3.68%	7.39%	23.5%	-1.9%
Cc1cnn(CCNCc2ccccc2C#N)c1	-7.98%	5.41%	-2.49%	6.11%	-5.11%	-0.554%	5.21%	14.9%	-1.98%	-1.22%	1.22%
CN1N=C(C(=O)N2CCCC(CCc3c(F)cccc3F)C2)CCC1=O (stereo unspecified)	-4.37%	2.7%	0.625%	7.41%	1.74%	0%	1.21%	4.11%	3.7%	7.32%	-1.23%
CS(=O)(=O)N1CCOC2(CCCN(c3cnccn3)C2)C1 (stereo unspecified)	-3.81%	0%	-1.28%	-4.89%	-2.83%	1.74%	6.09%	1.81%	1.07%	1.24%	0.866%
CC(C)(C)SCCCC(=O)N1CCC(Nc2cccnn2)CC1	-1.17%	-2.7%	-6.83%	13.1%	0.283%	-1.6%	-1.98%	8.77%	4.43%	6.17%	0.803%
CCCC(C)(C)NC(=O)c1ccc(CC2CC(=O)NC2=O)cc1 (stereo unspecified)	-8.33%	8.22%	6.89%	23.9%	3.53%	2.27%	15.1%	13.9%	3.23%	10%	-5.88%
O=C(NC(CO)CO)c1coc(COc2cccc(F)c2)n1	-2.81%	18.9%	1.42%	15.9%	2.44%	10.2%	9.19%	-0.407%	7.53%	21%	-4.2%
CCc1nnc2n1CCN(C(=O)c1ccc3[nH]cnc3c1)C2	-7.1%	12.5%	-11.5%	41.5%	6.9%	3.97%	10.2%	0.294%	3.16%	15.4%	-13.2%
Cc1cnn(CC2CCCN2C(=O)CCc2ccsc2)c1 (stereo unspecified)	-4.66%	7.79%	3.01%	4.3%	3.82%	2.32%	0.242%	15.8%	1.91%	7.06%	-15.5%
